Source: PubChem BioAssay (NCI)
The panel holds about 79,000 compounds, 15% with a hit somewhere; the sample as a whole holds those more often. Rule as the data show it: active = growth inhibition above about 70%; inactive = the rest. Where a SMILES comes first, the peptide text is derived from it.

Assays:
[1] = NCI Yeast Anticancer Drug Screen. Data for the rad50 strain (AID 155);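 also: 0% = growth of vehicle-only cultures of the same strain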; conditions: S. cerevisiae rad50 strain growth inhibition; at 50.0 µM; active compounds read high
Procedure, shortened: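 Cells are treated with compound, grown, and their growth is then scored against vehicle-only cultures of the same repair-deficient yeast strain.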

[2] = NCI Yeast Anticancer Drug Screen. Data for the mec2-1 strain (AID 157); conditions: S. cerevisiae mec2-1 strain, at 50.0 µM, active compounds read high
Procedure, shortened: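 Compounds were applied to mec2-1 yeast cells. Their growth was then compared with that of vehicle-treated cultures to give growth inhibition.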

[3] = NCI Yeast Anticancer Drug Screen. Data for the sgs1 mgt1 strain (AID 161);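 also: 0% = growth of cultures given vehicle only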; conditions: S. cerevisiae sgs1 mgt1 strain, at 50.0 µM, active compounds read high
Procedure, shortened: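 Percent growth inhibition was derived by comparing compound-exposed mutant yeast with vehicle-exposed cultures. The strain carries alterations in DNA damage repair.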

[4] = NCI Yeast Anticancer Drug Screen. Data for the cln2 rad14 strain (AID 165);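 also: 0% = growth equal to vehicle treated cultures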; conditions: S. cerevisiae cln2 rad14 strain, at 50.0 µM, active compounds read high
Procedure, shortened: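 Strain: cln2 rad14 yeast, altered in cell cycle control and DNA damage repair. Read-out: growth inhibition vs vehicle.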

[5] = NCI Yeast Anticancer Drug Screen. Data for the bub3 strain (AID 167); conditions: S. cerevisiae bub3 mutant strain, at 50.0 µM, active compounds read high
Procedure, shortened: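 Part of a panel of yeast mutants defective in DNA damage repair or cell cycle regulation. Each strain is grown with compound, and inhibition is calculated relative to solvent-treated cultures.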

[6] = NCI Yeast Anticancer Drug Screen. Data for the mlh1 rad18 strain (AID 175); conditions: S. cerevisiae mlh1 rad18 strain growth inhibition; at 50.0 µM; active compounds read high
Procedure, shortened: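 A repair-deficient yeast strain is exposed to test compound, and growth is scored relative to vehicle-treated controls.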

Measured: growth inhibition

O=c1[nH]cnc2nn(C3OC(CO)C(O)C3O)nc12 (stereo unspecified)
inactive: [1] 10.7% | [2] 11.5% | [3] 1.5% | [4] 11.2% | [5] -7.2% | [6] 23.6%

CCOc1ccc(-c2cc(-c3ccc(OCC)cc3)cc(-c3ccc(OCC)cc3)c2)cc1
inactive: [1] -2.05% | [2] -9.7% | [3] 1.3% | [4] -7.2% | [5] -5.05% | [6] -2.85%

CC(=O)c1ccc(OC(=O)Nc2ccc(C)cc2)cc1
inactive: [1] -2.25% | [2] 27.3% | [3] 17.8% | [4] -6.2% | [5] 26.5% | [6] 15.6%

NC(=S)N/N=C(\CCC(=O)Nc1ccccc1[N+](=O)[O-])CC(=O)c1ccco1
inactive: [1] -1.55% | [2] -1.95% | [3] -19.9% | [4] 27.4% | [5] -19.8% | [6] 6.3%

Nc1ccnc(=O)[nH]1
inactive: [1] -3.5% | [2] -11.7% | [3] -18.8% | [4] -20.8% | [5] 3.3% | [6] -36.8%

COc1ccc(OC)c(/C=C/C2=C(C)C(=O)CC(c3cc(OC)ccc3OC)C2C)c1 (stereo unspecified)
inactive: [1] 4.3% | [2] 12.3% | [3] 28.3% | [4] 8.75% | [5] 2.35% | [6] 4.3%

Nc1cccc(=O)[nH]1
inactive: [1] 6.3% | [2] -10.2% | [3] -0.05% | [4] 3.7% | [5] 9.45% | [6] -3.85%

OCCNc1ncnc2[nH]ncc12
inactive: [1] 2.75% | [2] -6.1% | [3] -20.6% | [4] -21.8% | [5] -24.2% | [6] 5.55%

c1ccc([P+](Cc2ccc(C[P+](c3ccccc3)(c3ccccc3)c3ccccc3)cc2)(c2ccccc2)c2ccccc2)cc1
inactive: [1] 48.2% | [2] 35.6% | [3] 29.4% | [4] 40.5% | [5] 47.9% | [6] 37.5%

CCC(C)C(N)C(=O)NC(Cc1ccc(O)cc1)C(=O)O (stereo not drawn) (H-Ile-Tyr-OH; configuration not given here)
inactive: [1] 16.4% | [2] -2.35% | [3] -0.8% | [4] 15.8% | [5] -10.2% | [6] 21.2%

COc1cc(O)c(C(C)=O)c(OC)c1
inactive: [1] -8.25% | [2] -12.8% | [3] -10.1% | [4] -31.1% | [5] -0.2% | [6] -2.05%

O=C(Nc1ccc(Cl)cc1)c1ccc(Cl)c(Cl)c1
inactive: [1] -1.6% | [2] 14.8% | [3] 7.1% | [4] -8.6% | [5] 11.8% | [6] -9.6%

CCN(CC)C(=O)CN
inactive: [1] 8.9% | [2] 0.6% | [3] 9.1% | [4] -3.05% | [5] 3.3% | [6] -8.15%

O=C(O)CCSc1ccccc1[N+](=O)[O-]
inactive: [1] 31.6% | [2] -8.6% | [3] 23.4% | [4] -10.3% | [5] -0.9% | [6] 19.9%

OCc1ccc2[n+](c1)CCC1c3ccccc3NC21 (stereo unspecified)
inactive: [1] -8.35% | [2] -8.75% | [3] -18.6% | [4] -8.4% | [5] -26.3% | [6] -6.45%

C[C@@H]1C[C@H]2[C@@H]3CCC4=CC(=O)C=C[C@]4(C)[C@@]3(F)[C@@H](O)C[C@]2(C)[C@@]1(O)C(=O)CO
inactive: [1] 11.8% | [2] -22.3% | [3] -16.2% | [4] 3.45% | [5] -5.1% | [6] 28.1%

CN(CC(=O)c1ccc(Cl)cc1)Cc1cccc2ccccc12
inactive: [1] 18.2% | [2] -5.8% | [3] 51.4% | [4] 11.7% | [5] 22.9% | [6] 38.8%

CC1(C)CC(=O)C2=C(SC3=C(C2)C(=O)CC(C)(C)S3)S1
inactive: [1] -5.75% | [2] -2.5% | [3] 2.8% | [4] -7.25% | [5] -9.85% | [6] -3.3%

Cc1cccc(C(=O)NCC(=O)O)c1
inactive: [1] -13.8% | [2] -3.7% | [3] -9.9% | [4] -85.5% | [5] 4.5% | [6] -9.7%

CCCCS(=O)CC(CO)NC(=O)/C=C/c1c(C)[nH]c(=O)[nH]c1=O (stereo unspecified)
inactive: [1] 12.9% | [2] 22.8% | [3] 12.8% | [4] 22.1% | [5] -3.25% | [6] 33.9%

Cc1cc(Cl)ccc1OCCCC(=O)NC(Cc1ccccc1)C(=O)O (stereo unspecified)
inactive: [1] 4.85% | [2] 8.95% | [3] -2.15% | [4] 27.5% | [5] -4.2% | [6] 0%

CCn1c(=O)c(C(=O)O)c(Cl)c2cc3c(cc21)OCO3
inactive: [1] 10.3% | [2] 9% | [3] 17.5% | [4] 18.9% | [5] 6.15% | [6] 38.2%

O=[N+]([O-])c1ccc(S(=O)(=O)n2cccc2)cc1
inactive: [1] 0.9% | [2] 8.8% | [3] -8.05% | [4] -20.9% | [5] 3.6% | [6] -19.8%

Brc1ccc(-c2cc(-c3ccc4c(c3)OCO4)c(-c3cccs3)n2Cc2ccccc2)cc1
inactive: [1] -17.9% | [2] -7.55% | [3] -0.5% | [4] 20.1% | [5] -24.6% | [6] -30.1%

O=C(O)c1cc(-c2c(Cl)cccc2Cl)nc2cc3ccccc3cc12
inactive: [1] 26% | [2] 15.8% | [3] 28.9% | [4] 21.4% | [5] 36.4% | [6] 26.4%

CC(=O)Nc1cc(Cl)cc2[nH]c(C)nc12
inactive: [1] 17.1% | [2] -3% | [3] -0.6% | [4] -0.25% | [5] 12.8% | [6] 37.4%

COc1cc(/C=C/C(=O)O)cc(OC)c1O
inactive: [1] 5.65% | [2] -5.05% | [3] -22.9% | [4] 23.1% | [5] 10.8% | [6] 16.5%

C=C(C)CN(C#N)CC(=C)C
inactive: [1] -15.2% | [2] 10.6% | [3] 6.35% | [4] -17.2% | [5] -3.95% | [6] 3.45%

Cc1ccc(C(CCl)c2ccc(C)cc2)cc1
inactive: [1] -18.1% | [2] -1.45% | [3] -0.35% | [4] -36.5% | [5] -21.5% | [6] -2.95%

COc1ccc2c(c1)C(N)=C(c1ccccc1OC)C2=O
inactive: [1] -8.45% | [2] 3.9% | [3] 4.95% | [4] -8.15% | [5] -7.4% | [6] -38.5%

COC(=O)CN1C(=O)OC(c2ccccc2)C1=O (stereo unspecified)
inactive: [1] -0.4% | [2] 1.15% | [3] -4.1% | [4] 8.15% | [5] -3.85% | [6] -13.4%

C=CCOC(=O)Oc1ccc(Cl)cc1
inactive: [1] 27.6% | [2] -13.9% | [3] 23.1% | [4] -0.85% | [5] -2.7% | [6] 28.6%

CC12CCCC=C1N(C=O)c1ccccc12 (stereo unspecified)
inactive: [1] -6.1% | [2] 26.3% | [3] 14.7% | [4] 11.6% | [5] -28.1% | [6] 16.8%

O=C1NC(=O)c2c(Br)c(Br)c(Br)c(Br)c21
inactive: [1] -20.6% | [2] -32.9% | [3] 2.35% | [4] 9.6% | [5] -16.6% | [6] -1.55%

CCCCCCCCCCCCCCS(=O)(=O)CCCl
inactive: [1] -5.85% | [2] -6.1% | [3] -21.2% | [4] -6.1% | [5] -5.2% | [6] -7.5%

Nc1ccc(S(=O)(=O)O)cc1Cl
inactive: [1] -12.5% | [2] -12% | [3] -5.25% | [4] -9.9% | [5] -10.4% | [6] -3.5%

CCCCS(=O)(=O)N1CCCC1
inactive: [1] 4.15% | [2] -10.3% | [3] 1.9% | [4] -28.2% | [5] -5% | [6] -5.85%

CCOC(=O)/C(O)=C/c1nc2ccccc2nc1C
inactive: [1] 18.8% | [2] 5.65% | [3] 8.9% | [4] -6% | [5] -17.3% | [6] 14.7%

COc1ccc(C(=O)C(CO)Oc2ccccc2OC)cc1OC (stereo unspecified)
inactive: [1] -3.05% | [2] 7.5% | [3] -20.2% | [4] 4.25% | [5] -13.5% | [6] -1.35%

NC1=NN(S(=O)(=O)c2ccc(Cl)cc2)CC1
inactive: [1] -14.7% | [2] -6.25% | [3] -8.75% | [4] -21.7% | [5] -3.3% | [6] 5.95%

O=C1C/C(=C/c2ccccc2[N+](=O)[O-])C(=O)N1c1ccccc1
inactive: [1] 16.4% | [2] 4.35% | [3] 13.4% | [4] -36.1% | [5] 3.8% | [6] 11.2%
